SMILES strings stand for the structures. Compounds without any hit were thinned out: in the full panel of roughly 83,000, 20% have a hit.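 Compound tested at a single concentration for 48 hours in 96-well plates; a percent growth value below 10 was scored as active.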 A number with no mark means an inactive call. Active and inactive are the calls of the source.

The subject of the first test is UACC-257 melanoma. Briefly: NCI-60 one-dose screen, 48 h (100 = growth as untreated, 0 = no growth, -100 = all killed). To be noted: 10 µM unless noted.
Consider `COc1cc(C(=O)/C=C/c2c(-c3ccc(F)cc3)nc3sccn23)cc(OC)c1OC`, for which the growth is 39.9%.

Consider `Nc1nc(N)c2c(n1)NC(c1ccc(F)cc1)C1CCc3ccccc3C1=N2` (configuration not stated), for which the growth was 45.6%.

`COc1ccc(-c2cc(-c3ccc(Cl)cc3)nc(NCCCCNc3ccnc4cc(Cl)ccc34)n2)cc1`: the growth was 3.17% (active).

Take `Cc1cc(C)nc(SCC(=O)Nc2cccc(N=Cc3ccccc3O)c2)n1`: the growth was 103%.

As for `O=C(Nc1ccc(Nc2ccncc2)cc1)c1ccc([N+](=O)[O-])cc1`, the growth was 96.9%.

With `O=C1COCCN1c1ccc(NCc2cn(Cc3cccc4ccccc34)c3ccccc23)cc1`, the growth was 78.4%.

Take `O=C1/C(=C\c2cccn2Cc2ccccc2)c2ccccc2N1c1c(Cl)cccc1Cl`: the growth was 87.2%.

`CCCCCN(CCCCC)CCCCCCCCN1CCCc2ccccc21`: the growth was 95.2%.

`CC(C)CSc1ncnc2nc[nH]c12`: the growth was 98.4%.

As to `CCN(CC)CCCC(C)Nc1ccnc2cc(Cl)c(SCc3ccccc3)cc12` (configuration not stated), the growth was -79.2% (active).

Regarding `O=C(Nc1ccc(C(=O)/C=C/c2ccc(N3CCOCC3)cc2)cc1)Nc1ccc([N+](=O)[O-])cc1`, the growth is 99%.

Turning to `Cc1ccc(-c2cn(C/C=C3\C=CN(S(=O)(=O)c4ccccc4)CC3)nn2)cc1`, the growth is 106%.

`CCOc1ccc2sc(NS(=O)(=O)c3ccc(N)cc3)nc2c1`: the growth was 111%.

With `O=C(NCCCNC(=O)OCc1ccc2c(Br)cc(Br)c(O)c2n1)OCc1ccc2c(Br)cc(Br)c(O)c2n1`, the growth is -37.5% (active).

Consider `C=CCc1nc2ccccc2s1`, for which the growth was 90.4%.

`CCN(CC)CCCNCc1cc(-c2ccccc2)nc2ccccc12`: the growth was 80%.

`C=C(C)[C@@H]1CC[C@]2(C(N)=O)CC[C@]3(C)[C@H](CC[C@@H]4[C@@]5(C)C/C(=C/c6cccnc6)C(=O)C(C)(C)[C@@H]5CC[C@]43C)[C@@H]12`: the growth was 20.8% [100 µM].

In the case of `COC(=O)C(=Cc1ccccc1[N+](=O)[O-])C(=O)OC`, the growth was 57.1%.

As to `CCOC(CNC(=O)c1cccc([N+](=O)[O-])c1)OCC`, the growth is 83.2%.

In the case of `Cc1ccc(-c2cc(O)c(-c3ccc(C)cc3C)cc2O)c(C)c1`, the growth was 79%.

Take `Fc1cc2[nH]ncc2c2c3c(c(-c4cn[nH]c4)nc12)CCCC3`: the growth is -22.2% (active).

Regarding `O=C(CCN1CCCCC1)c1ccc(Cl)cc1`, the growth is 108%.

`CCOC(=O)C1=C(C(=O)c2ccc(Br)cc2)C(c2ccc(Br)cc2)NC(=S)N1` (configuration not stated): the growth is 109%.

In the case of `Cn1cc(-c2noc(-c3cn(C)c4ncc(F)cc34)n2)c2cc(Cl)ccc21`, the growth is 96.5%.

In the case of `O=[N+]([O-])c1cc([N+](=O)[O-])c(NN=C(c2ccc(O)cc2)c2ccc(O)cc2)cc1Cl`, the growth is -79.9% (active).

For `NNC(=O)c1ccc(C(=O)NN)cc1`, the growth was 94.6%.

`CN(C)CCOc1ccc(/C(=C(/CCCl)c2ccccc2)c2ccccc2)cc1`: the growth was -52.4% (active).

For the compound `CC(=O)Nc1ccc2nc3ccc(NC(C)=O)cc3[n+](-c3ccccc3)c2c1`, the growth is 94.5%.

In the case of `COc1ccc(/C=C(/C(=O)c2ccc(Cl)cc2)C(=O)C(F)(F)F)cc1`, the growth is 99.3%.

With `COc1cc2c(c(OC)c1)C1c3cc(OC)ccc3NC(=O)N1CC2` (configuration not stated), the growth was 90.8%.

Consider `COc1ccc(C=C2c3ccccc3-c3ccccc32)cc1`, for which the growth was 52.3%.

Regarding `O=S(=O)(c1ccc(N/N=C\c2ccccc2Cl)cc1)c1ccc(N/N=C/c2ccccc2Cl)cc1`, the growth is 92.1%.

For `CSc1nc(N)c(N=Nc2ccc(S(=O)(=O)Nc3nnc(C)s3)cc2)c(=O)[nH]1`, the growth is 117%.

Regarding `C=C(C)[C@@H]1CC[C@]2(C)[C@H](CC=C3[C@@H]4[C@@H](C)[C@H](C)CC[C@]4(C(N)=O)CC[C@]32C)[C@@]1(C)CCC#N`, the growth is -11.4% [100 µM] (active).

Regarding `CCOC(=O)CC(c1ccccc1)C(C#N)c1ccccc1` (configuration not stated), the growth is 94.2%.

For `Clc1ccc(/C=N/Nc2nc3ccccc3s2)c(Cl)c1`, the growth was 93.5%.

As for `CC1(C)CC[C@]2(C(=O)O)CC[C@]3(C)[C@H](CC[C@@H]4[C@@]5(C)CCC(=O)C(C)(C)[C@@H]5CC[C@]43C)[C@H]2[C@H]1OC(=O)C(F)(F)F`, the growth was -87% [100 µM] (active).

In another test the test system is M14 melanoma. Described as above. The conditions noted are these: 10 µM unless noted.
`COc1cc(C(=O)/C=C/c2c(-c3ccc(F)cc3)nc3sccn23)cc(OC)c1OC`: the growth is 35.3%.

As to `Nc1nc(N)c2c(n1)NC(c1ccc(F)cc1)C1CCc3ccccc3C1=N2` (configuration not stated), the growth was 62.8%.

On to `COc1ccc(-c2cc(-c3ccc(Cl)cc3)nc(NCCCCNc3ccnc4cc(Cl)ccc34)n2)cc1`, for which the growth was 34.6%.

On to `Cc1cc(C)nc(SCC(=O)Nc2cccc(N=Cc3ccccc3O)c2)n1`, for which the growth was 98.2%.

With `O=C(Nc1ccc(Nc2ccncc2)cc1)c1ccc([N+](=O)[O-])cc1`, the growth is 65.1%.

For `O=C1COCCN1c1ccc(NCc2cn(Cc3cccc4ccccc34)c3ccccc23)cc1`, the growth was 89%.

On to `O=C1/C(=C\c2cccn2Cc2ccccc2)c2ccccc2N1c1c(Cl)cccc1Cl`, for which the growth is 77%.

In the case of `CCCCCN(CCCCC)CCCCCCCCN1CCCc2ccccc21`, the growth is 89.8%.

For `CC(C)CSc1ncnc2nc[nH]c12`, the growth was 98.4%.

As for `CCN(CC)CCCC(C)Nc1ccnc2cc(Cl)c(SCc3ccccc3)cc12` (configuration not stated), the growth is -88.2% (active).

As to `O=C(Nc1ccc(C(=O)/C=C/c2ccc(N3CCOCC3)cc2)cc1)Nc1ccc([N+](=O)[O-])cc1`, the growth is 110%.

In the case of `Cc1ccc(-c2cn(C/C=C3\C=CN(S(=O)(=O)c4ccccc4)CC3)nn2)cc1`, the growth is 92.5%.

For the compound `CCOc1ccc2sc(NS(=O)(=O)c3ccc(N)cc3)nc2c1`, the growth was 109%.

Turning to `O=C(NCCCNC(=O)OCc1ccc2c(Br)cc(Br)c(O)c2n1)OCc1ccc2c(Br)cc(Br)c(O)c2n1`, the growth was -65.8% (active).

As for `C=CCc1nc2ccccc2s1`, the growth was 108%.

As to `CCN(CC)CCCNCc1cc(-c2ccccc2)nc2ccccc12`, the growth is 4.63% (active).

Regarding `C=C(C)[C@@H]1CC[C@]2(C(N)=O)CC[C@]3(C)[C@H](CC[C@@H]4[C@@]5(C)C/C(=C/c6cccnc6)C(=O)C(C)(C)[C@@H]5CC[C@]43C)[C@@H]12`, the growth was 15.7% [100 µM].

With `COC(=O)C(=Cc1ccccc1[N+](=O)[O-])C(=O)OC`, the growth is 32%.

Take `CCOC(CNC(=O)c1cccc([N+](=O)[O-])c1)OCC`: the growth is 98.7%.

As for `Fc1cc2[nH]ncc2c2c3c(c(-c4cn[nH]c4)nc12)CCCC3`, the growth was 1.03% (active).

Consider `O=C(CCN1CCCCC1)c1ccc(Cl)cc1`, for which the growth is 107%.

As to `CCOC(=O)C1=C(C(=O)c2ccc(Br)cc2)C(c2ccc(Br)cc2)NC(=S)N1` (configuration not stated), the growth was 97.2%.

Consider `Cn1cc(-c2noc(-c3cn(C)c4ncc(F)cc34)n2)c2cc(Cl)ccc21`, for which the growth is 78.6%.

For the compound `O=[N+]([O-])c1cc([N+](=O)[O-])c(NN=C(c2ccc(O)cc2)c2ccc(O)cc2)cc1Cl`, the growth is -86.8% (active).

In the case of `NNC(=O)c1ccc(C(=O)NN)cc1`, the growth is 114%.

For `CN(C)CCOc1ccc(/C(=C(/CCCl)c2ccccc2)c2ccccc2)cc1`, the growth was -52.2% (active).

On to `CC(=O)Nc1ccc2nc3ccc(NC(C)=O)cc3[n+](-c3ccccc3)c2c1`, for which the growth was 107%.

For `COc1ccc(/C=C(/C(=O)c2ccc(Cl)cc2)C(=O)C(F)(F)F)cc1`, the growth is 120%.

With `COc1cc2c(c(OC)c1)C1c3cc(OC)ccc3NC(=O)N1CC2` (configuration not stated), the growth is 59.4%.

Regarding `COc1ccc(C=C2c3ccccc3-c3ccccc32)cc1`, the growth is 30%.

For the compound `O=S(=O)(c1ccc(N/N=C\c2ccccc2Cl)cc1)c1ccc(N/N=C/c2ccccc2Cl)cc1`, the growth was 84.7%.

As to `CSc1nc(N)c(N=Nc2ccc(S(=O)(=O)Nc3nnc(C)s3)cc2)c(=O)[nH]1`, the growth is 101%.

Turning to `CCOC(=O)CC(c1ccccc1)C(C#N)c1ccccc1` (configuration not stated), the growth is 91.8%.

For `Clc1ccc(/C=N/Nc2nc3ccccc3s2)c(Cl)c1`, the growth is 121%.

Take `CC1(C)CC[C@]2(C(=O)O)CC[C@]3(C)[C@H](CC[C@@H]4[C@@]5(C)CCC(=O)C(C)(C)[C@@H]5CC[C@]43C)[C@H]2[C@H]1OC(=O)C(F)(F)F`: the growth is -35.2% [100 µM] (active).

These data come from PubChem BioAssay (NCI).
